# Rab9 promoter act: activators of Rab9 promoter | Potency, µM (highest dose often 9.22 µM), usual class: activators | hit rate 2.8% among 320,000 | Huh7 Rab9 promoter-luciferase reporter, luminescence, 24 h | AID 485297; also: nearly all actives have a fitted effect of over 60% in size
#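 Luminescence read-out: Huh7 cells stably expressing Rab9-luciferase, treated 24 h with compound at 37 °C, then lysed with luciferase reagent for 10 min at ambient before reading.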
# Luc counter: Kinase-Glo luciferase inhibition (counter-screen); Q27757; Kinase-Glo luciferase, ATP luminescence, 8 min; Potency, µM (top dose mostly 38.3 µM), most hits filed as inhibitors; hit rate 0.28% among 200,000; also: nearly all actives have a fitted effect of over 60% in size
#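 Recombinant Kinase-Glo luciferase, 10 uM ATP (linear range), luciferin; imidazole pH 7.2 / KCl / MgCl2 / Tween / BSA buffer; 8 min RT; luminescence.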
# SMN2 splice enh: SMN2 splice variant enhancement; HEK293 SMN2-luciferase splicing reporter, luminescence, 30-36 h; Potency, µM (titrated, usually from 46.1 µM), usual class: activators; hit rate 2.8% among 210,000; AID 1458; also: nearly all actives have a fitted effect of over 55% in size
#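 HEK293 cells carry an SMN2 […]–luciferase reporter in which exon 7 inclusion puts luciferase in frame. Cells were plated 10-12 h before compound addition, then incubated 30-36 h at 37C. ONE-Glo luminescence was read; sodium butyrate at 4.5 mM final served as control.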
# ELG1 genotox: genotoxicity induction in ELG1-luciferase HEK293T cells | HEK293T ELG1-luciferase reporter, luminescence, 16 h | Potency, µM (series often up to 46 µM), most hits filed as activators | hit rate 1.3% among 330,000; also: nearly all actives have a fitted effect of over 60% in size
#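 Quantitative HTS format in 1536-well plates. HEK293T ELG1-luciferase reporter cells receive test compound and are incubated 16 hr at 37 °C, 5% CO2; ONE-Glo added, 30 min room temperature, then luminescence read.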
# FLuc modulator: firefly luciferase modulation, counter-screen for miR-21 project; Potency, µM (top dose mostly 57.5 µM), most hits filed as inhibitors; P08659; purified FLuc, Km substrates, luminescence inhibition; hit rate 6.9% among 360,000; AID 588342; also: nearly all actives have a fitted effect of over 55% in size
# Target sequence (P08659 whole entry, looked up): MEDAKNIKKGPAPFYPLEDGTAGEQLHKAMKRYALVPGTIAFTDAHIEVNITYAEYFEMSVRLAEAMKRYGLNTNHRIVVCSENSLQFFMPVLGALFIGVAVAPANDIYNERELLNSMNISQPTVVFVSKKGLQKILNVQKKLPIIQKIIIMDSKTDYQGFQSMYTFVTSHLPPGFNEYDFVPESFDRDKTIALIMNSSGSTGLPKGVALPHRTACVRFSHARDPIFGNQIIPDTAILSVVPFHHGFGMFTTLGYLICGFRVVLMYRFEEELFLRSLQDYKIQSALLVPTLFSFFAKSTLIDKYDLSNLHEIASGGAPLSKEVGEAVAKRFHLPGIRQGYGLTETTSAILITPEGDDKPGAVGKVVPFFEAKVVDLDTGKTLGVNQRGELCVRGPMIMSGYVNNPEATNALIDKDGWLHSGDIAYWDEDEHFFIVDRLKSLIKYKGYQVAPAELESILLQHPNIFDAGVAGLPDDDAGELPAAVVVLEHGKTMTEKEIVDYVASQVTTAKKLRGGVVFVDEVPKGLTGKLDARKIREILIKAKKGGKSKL
#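 Biochemical qHTS of compounds, final roughly 60 µM downward over six points, against 10 nM purified firefly luciferase using Km concentrations of substrates (10 uM D-luciferin, 10 uM ATP) in Tris acetate pH 7.5 buffer; luminescence output.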
# NPC1 prom act: activators of NPC1 promoter | Huh7 NPC1 promoter luciferase reporter, 24 h | Potency, µM (highest dose often 9.22 µM), most hits filed as activators | hit rate 2.4% among 320,000; also: nearly all actives have a fitted effect of over 60% in size
#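 Quantitative HTS used a cell-based reporter: Huh7 cells stably bearing the NPC1 promoter upstream of luciferase were treated with compounds for 24 h, and promoter activation was read as luminescence.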
# Hits are given with their value; – = inactive; ? = inconclusive; · = no result given; ! = a repeat was not active; [ ] = remark or other dose. This is a sample that favours compounds with a hit; in the whole collection about 7.4% have one here. Calls follow the shape of the dose curve; as a rule, active = well fitted curve in the direction sought with a large enough effect; inconclusive = small, poorly fitted or top-dose-only effect, or another doubt; inactive = no such curve, though single readings can be large; an effect the other way counts as inactive or inconclusive.
SMILES,Rab9 promoter act,Luc counter,SMN2 splice enh,ELG1 genotox,FLuc modulator,NPC1 prom act
CC(=O)[C@@]1(O)CC[C@H]2C3CCC4=CC(=O)CC[C@]4(C)C3CC[C@@]21C (some centres not stated),·,–,–,·,·,·
CC(C)(C)C(=O)c1cn(CC(=O)NCc2ccco2)c2ccccc12,3.2µM,–,14µM,?,?,?
NS(=O)(=O)c1ccc(N=Nc2c(O)[nH]c(=S)[nH]c2=O)cc1,–,·,·,–,?,–
Cc1ccccc1N1C(=O)/C(=C/c2ccco2)C(=O)NC1=S,–,·,·,–,24µM,–
c1ccoc1,·,·,–,·,·,·
CN(C)C(=O)Oc1ccc(OC(=O)N(C)C)cc1,?,–,–,–,–,–
Cc1cc(C=C2C(=O)NC(=S)NC2=O)c(C)n1-c1ccc2c(c1)OCO2,–,?,–,–,3.4µM,–
CC(C)(C)c1ccc(C(=O)Nc2ccc3nc(SCC(=O)N4CCCC4)sc3c2)cc1,·,·,·,·,7.6µM,·
Oc1c(Cl)c(Cl)cc(Cl)c1Cl,·,·,–,·,·,·
[N-]=[N+]=CC(=O)CC[C@H](N)C(=O)O,·,–[7.66 µM],–[9.22 µM],·,·,·
O=C(O)C[O][Sb][O]CC(=O)O,·,–[7.66 µM],–[9.22 µM],·,·,·
O=C(CN1CCCCC1)c1ccccc1Cl,–,–,–,–,19µM,–
C=CCn1c(O)c(C(CC)=Nc2cc(OC)ccc2OC)c(=O)[nH]c1=O,–,–,?,23µM,–,–
CC(C)(C)n1cc(C(=O)c2ccccc2OCCCF)cn1,–[1.84 µM],·,·,–,–,–
O=C(C1CC(c2ccccc2O)=NO1)N1CCC2(CC1)OCCO2 (configuration not stated),?,–,?,16µM,11µM,3.5µM
COc1ccc(-n2nc(C(=O)NCC(=O)N3CCC4(CC3)OCCO4)c3ccccc3c2=O)c(OC)c1,?,·,·,?,1.1µM,?
Cc1onc(-c2ccccc2Cl)c1C(=O)OCC(=O)c1ccc2c(c1)OCCO2,–,–,–,–,4.8µM,–
CCCCSc1nc2c(cnn2-c2ccccc2)c(=O)n1N,1.8µM,–,10µM,?,6.7µM,2.8µM
COc1ccccc1N=Nc1ccc(N)c(C)c1,–[1.84 µM],·,·,?,15µM,–
Cc1cn2c(=O)cc(COC(=O)c3ccccc3F)nc2s1,·,·,·,·,2.7µM,·
Cc1ccc(N=Nc2cc(C)ccc2N)cc1,0.32µM,·,·,0.46µM,0.19µM,0.5µM
COC(=O)c1ccccc1N,·,·,–,·,·,·
COc1cccc(-n2c(=S)[nH]c3ccccc3c2=O)c1,–,–,–,–,–,–
COc1ccc(NC(=O)CCc2nc(C3=CCN(Cc4cccc(C)c4)CC3)no2)c(OC)c1,·,·,·,·,–,·
Cc1onc(-c2c(Cl)cccc2Cl)c1/C(N)=N/OC(=O)N(C)C,–,·,·,–,–,–
SMILES,Rab9 promoter act,Luc counter,SMN2 splice enh,ELG1 genotox,FLuc modulator,NPC1 prom act
CC(C)(C)c1ccc(OCCON2C(=O)CCC2=O)c(Cl)c1,–,–,–,?,15µM,–
COP(=O)(OC)O/C(=C\Cl)c1cc(Cl)c(Cl)cc1Cl,·,·,–,·,·,·
C[C@H](Br)CN(C[C@H](C)Br)c1ccc2c(c1)Cc1ccccc1-2,·,–[7.66 µM],–[9.22 µM],·,·,·
C[C@@]12CC[C@H]3[C@H](CCC4=CC(=O)CC[C@H]43)[C@H]1CC[C@H]2OC1(O)C(=O)c2ccccc2C1=O,·,–[7.66 µM],–[9.22 µM],·,·,·
O=C1NC(=S)NC(=O)C12C(c1ccc(F)cc1)NC(=S)NC2c1ccc(F)cc1 (configuration not stated),–,–,1.6µM,–,–,–
CN(C)C(=O)Oc1ccc(C(=O)c2ccccc2)cc1,–,–,–,–,?,–
CC(Cc1ccccc1)NC(=O)c1ccc(N)cc1 (configuration not stated),3.5µM,·,·,?,21µM,3.2µM
COc1ccc(N=Nc2c(O)[nH]c(=S)[nH]c2=O)cc1,1.8µM,?,18µM,?,6µM,1.6µM
CC(C)c1ccc(NC(=O)Cn2c(=O)oc3cc(S(=O)(=O)N4CCCC4)ccc32)cc1,·,·,–,·,–,·
C=CCN1C[C@H](C)N([C@H](c2ccc(C(=O)N(CC)CC)cc2)c2cccc(O)c2)C[C@H]1C,·,–,·,·,·,·
COc1ccc(/C=N/N=C(/N)N[N+](=O)[O-])c(OC)c1,–,–,–,–,?,–
CNC(=O)Oc1ccc(-c2cn3cc(Cl)ccc3n2)cc1,0.63µM,–,5µM,?,1.1µM,0.89µM
Cc1cc(C=C2C(=O)NC(=O)NC2=O)c(C)n1-c1ccc2c(c1)OCO2,–,–,–,–,2.7µM,–
c1ccc(CN2CCc3nc4ccccc4cc3C2)cc1,?,·,·,?,12µM,?
COc1ccc(-c2cc(=NCCCCCC(=O)O)c3cc(C)ccc3o2)cc1,–,–,–,?,–,–
O=C(Cl)OCc1ccccc1,·,·,–,·,·,·
CC(C)C1C(=O)N2CCC[C@H]2[C@]2(O)O[C@](NC(=O)[C@@H]3C=C4c5cccc6[nH]cc(c56)C[C@H]4N(C)C3)(C(C)C)C(=O)N12 (some centres not stated),·,·,–,·,·,·
CCSC(=O)Cl,·,·,–,·,·,·
